An excerpt weighted towards active compounds, which were near 2.4% of everything screened.
Cruzain noTriton – inhibitors of Trypanosoma cruzi cruzain without detergent. purified cruzain, Z-FR-AMC fluorescence, no detergent. Potency, µM, for inactives: max response, negative = inhibition, usual class: inhibitors. 200,000 tested, 2.3% active;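 note: plate controls were enzyme without inhibitor for no effect and buffer without enzyme for full effect; nearly all actives have a fitted effect of over 40% in size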
Target sequence (P25779 123-467 limits assumed): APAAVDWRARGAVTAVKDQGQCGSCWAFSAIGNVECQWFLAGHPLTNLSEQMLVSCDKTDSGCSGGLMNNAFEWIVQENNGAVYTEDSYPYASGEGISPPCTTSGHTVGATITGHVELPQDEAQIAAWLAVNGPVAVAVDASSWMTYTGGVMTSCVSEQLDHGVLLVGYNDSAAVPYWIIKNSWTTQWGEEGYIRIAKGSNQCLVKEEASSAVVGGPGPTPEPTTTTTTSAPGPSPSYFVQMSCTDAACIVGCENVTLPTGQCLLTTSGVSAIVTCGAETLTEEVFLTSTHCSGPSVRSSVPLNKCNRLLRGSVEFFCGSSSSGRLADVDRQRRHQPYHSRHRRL
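Detergent-free condition (0.00005% Triton X-100) in acetate buffer pH 5.5 with DTT. 1.5 nM enzyme and compound were pre-mixed 15 min, then 2 uM Z-FR-AMC substrate added; reaction progress from fluorescence change between first and third reads (60 s).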
Cruzain inh Det – cruzain (T. cruzi) inhibition with detergent; P25779; purified cruzain, Z-FR-AMC fluorescence, 0.01% Triton; Potency, µM, without a hit: max response, negative = inhibition, actives largely listed as inhibitors; 200,000 tested, 0.43% active; AID 1478;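 note: plate controls were neutral wells for no effect and buffer without enzyme for full effect; nearly all actives have a fitted effect of over 40% in size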
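Cruzain (1.5 nM) preincubated 15 min at RT with compound in 100 mM sodium acetate pH 5.5, 5 mM DTT, 0.01% Triton X-100. Reaction started with 2 uM Z-FR-AMC; AMC fluorescence (ex 360/em 450 nm) change over 60 s gave rate.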
* hit, by the source's call; ? = inconclusive. Calls come from the whole dose curve; as a rule, active = well fitted curve in the direction sought with a large enough effect; inconclusive = small, poorly fitted or top-dose-only effect, or another doubt; inactive = no such curve, though single readings can be large; an effect the other way counts as inactive or inconclusive. Potency is the fitted concentration of half-maximal effect.

SMILES	Cruzain noTriton	Cruzain inh Det
Cc1ccc2oc(-c3cccc(NC(=O)/C=C/c4cccc([N+](=O)[O-])c4)c3C)nc2c1	15.8µM*	-0.7%
CCOc1ccccc1NC(=O)COC(=O)C(CC(C)C)N1C(=O)C2CC=CCC2C1=O (configuration not stated)	7.9%	-26.1%
Cc1cc(C(=O)CSc2nnnn2-c2ccccc2)c(C)n1CCc1ccccc1	-9.3%	0.5%
CCc1cccc(C)c1NC(=O)CSc1nc(-c2ccccc2F)nc2nc[nH]c12	?	-4.2%
CCOC(=O)CC(=O)CSc1nnc2c(n1)[nH]c1ccccc12	?	-3.3%
Cc1ccc2c(=O)cc(C(=O)Nc3c(C(=O)Nc4cccc(Cl)c4)oc4ccccc34)oc2c1	-8.5%	0.8%
COC(=O)c1ccccc1NC(=O)CSc1nc(O)cc(=O)n1C1CCCC1	?	-1.6%
CCOC(=O)c1c(C)[nH]c(C(=O)COC(=O)CCS(=O)(=O)c2ccc(C)cc2)c1C	1.3%	?
COCCCn1c(=O)c2sccc2n2c(CCCC(=O)NC3CCC(C)CC3)nnc12 (configuration not stated)	-5.5%	0.4%
CC(C)(C)C(=O)Nc1cccc(C(=O)OCc2cc(=O)n3nc(C4CC4)sc3n2)c1	-9.0%	-0.9%
Cc1ccc(S(=O)(=O)c2c(Nc3ccc(C)c(C)c3)sc(C(=O)c3ccc4c(c3)OCO4)c2N)cc1	2.51µM*	-2.4%
Cc1ccc(C)c(NC(=O)c2cnn(-c3cccc(F)c3)c2C2CCN(C(=O)OC(C)(C)C)CC2)c1	12.8%	-9.8%
Cc1nc2c(ccc3nc(NC(=O)c4ccc5c(c4)OCCO5)sc32)s1	1.7%	14.1µM*
Cc1ccc2nc(C3CCCN(C(=S)Nc4cccc(C)c4C)C3)[nH]c2c1 (configuration not stated)	15.8µM*	14.1µM*
COc1cc2c(cc1NC(=S)NC(=O)/C=C/c1ccc(OC)c(OC)c1)oc1ccccc12	-24.9%	-2.9%
COc1ccc(C(=O)NNC(=S)NC(=O)c2cc(-c3ccccc3)nc3ccccc23)cc1	?	-1.0%
CC(C)(C)CC(C)(C)NC(=S)Nc1ccc(S(=O)(=O)N2CCOCC2)cc1	?	-10.5%
CCCOc1ccc(C(=O)NNC(=S)NC(=O)c2cc(-c3ccc(Cl)cc3)nc3ccccc23)cc1	?	2.7%
Cc1ccc(Cn2c(C)c3cnn(CC(=O)N4CCN(c5cc(C)ccc5C)CC4)c(=O)c3c2C)cc1	?	-5.0%
O=C(NC(=S)Nc1nc(-c2ccccc2)cs1)c1cccs1	?	-4.0%
CC(C)CSc1nnc2c(n1)[nH]c1ccccc12	-26.3%	-1.3%
Cc1cccc(C)c1OCC(=O)N=Nc1c(O)[nH]c2ccc(Br)cc12	-22.7%	1.6%
Cc1ccc(C(=O)Nc2c(C)nc3ccccn3c2=O)cc1C	-17.9%	-6.1%
Cc1cc(C(=O)NC2=NCCS2)cs1	-4.1%	-1.9%
Cc1ccc(CNC(=O)c2ccc(CS(=O)(=O)c3ccccc3C)o2)cc1	-1.9%	-2.3%
SMILES	Cruzain noTriton	Cruzain inh Det
C/C(=N\Nc1nc(-c2ccccc2)cs1)c1cccs1	7.94µM*	?
Cn1cnc(S(=O)(=O)N2CCC(C(=O)NCc3ccccc3)CC2)c1	-13.6%	1.2%
Cc1ccc2ccc3cc(C(=O)N4CCN(c5ccccc5F)CC4)nc3c2[nH]1	-22.0%	-2.3%
Cc1ccc(NC(=O)c2oc3ccccc3c2NC(=O)c2cc3ccccc3o2)cc1	?	0.4%
O=C(NNC(=O)c1cc2cc3ccccc3nc2s1)c1cccc(C(F)(F)F)c1	25.1µM*	-10.4%
N#Cc1ccc(-n2c(-c3ccccc3)nnc2-c2ccccc2)cc1C#N	20µM*	-10.5%
Cc1ccc(SCC(=O)Nc2ccc(N3CCN(c4ccccc4)CC3)c(F)c2)cc1	10µM*	4.2%
CCc1ccc(NS(=O)(=O)c2ccc3[nH]cc(C(=O)NCCCOC(C)C)c(=O)c3c2)cc1	20µM*	-3.5%
c1ccc(-c2cc(-c3nnc4n3N=C(c3ccc5ccccc5c3)CS4)[nH]n2)cc1	25.1µM*	-3.2%
COc1ccccc1NC(=O)C1CCN(S(=O)(=O)c2cn(C)cn2)CC1	1.6%	-0.5%
Cc1ccc(-c2nn(-c3ccccc3)cc2C(=O)OCC(=O)Nc2ncc(Cl)cc2Cl)cc1	31.6µM*	-5.9%
COc1ccc(OC)c(CNC(=O)C2COc3ccccc3C2)c1 (configuration not stated)	-6.2%	-3.3%
CC12CCC3C(CC3(C)C)C(C)(CCC1=O)O2 (configuration not stated)	-2.7%	-1.1%
COC(=O)c1ccc(C(C(=O)NC2CCCCC2)N(Cc2ccc(F)cc2)C(=O)Cc2cccs2)cc1 (configuration not stated)	16.8%	-3.6%
O=c1oc2cc(OCc3ccc(F)cc3F)ccc2cc1-c1ccc2ccccc2n1	12.6µM*	-1.9%
CCOc1ccc(C(=O)CSc2nnc(N)s2)cc1	25.1µM*	-5.8%
Cc1[nH]c2ccccc2c1C1(O)C(=O)N(Cc2ccccc2)c2ccc(Cl)cc21 (configuration not stated)	?	-10.6%
O=C(Nc1ccccc1)C1CCCCC1	6.9%	2.3%
CC(=O)CSc1nnc2cc(C)c3cc(C)cc(C)c3n12	3.2%	-6.3%
Cc1ccc(CN(Cc2ccco2)C(=O)c2oc3c(C)c(C)ccc3c2C)cc1	25.1µM*	-11.2%
CCCOc1ccc(C(=O)Nc2ccc3nn(-c4ccc(OC)c(Cl)c4)nc3c2)cc1	18.1%	-1.2%
CCc1ccc(-n2nc(C)c3c(C)cc(=O)n(CC(=O)Nc4ccccc4C(=O)OC)c32)cc1	-3.3%	0.1%
Cc1ccc2nc(N3CCN(c4ccc(F)cc4)CC3)c3nnnn3c2c1	-10.5%	-1.6%
O=C(CN1C(=O)CCc2cc(S(=O)(=O)N3CCOCC3)ccc21)NCc1ccccc1	-10.2%	2.2%
CCCOc1ccc(-c2c(C(=O)N/N=C/c3ccc(OCC)cc3)nnn2-c2nonc2N)cc1	10µM*	-15.1%
SMILES	Cruzain noTriton	Cruzain inh Det
O=C(Nc1cccc(-c2cn3ccccc3n2)c1)c1cc2ccccc2oc1=O	?	3.55µM*
CC(C)Oc1ccc(CNC(=O)c2ccc(NC(=O)N3CC(C)Sc4ccccc43)cc2)cc1 (configuration not stated)	?	-4.4%
COc1ccccc1/C=C\C=N\n1c(-c2ccc(Cl)cc2)n[nH]c1=S	?	0.7%
O=c1[nH]c(SCc2ccccc2Cl)nc2c1cnn2-c1ccccc1	15.8µM*	-3.0%
Cc1cccc2sc(NC(=O)C3CCN(S(=O)(=O)c4cc([N+](=O)[O-])ccc4Cl)CC3)nc12	20µM*	-3.9%
CCc1nnc(NS(=O)(=O)c2ccc(NC(=S)Nc3ccc(F)cc3)cc2)s1	11.6%	-4.3%
Cc1ccc(NC(=O)c2sc3nc4c(cc3c2N)CN(Cc2ccccc2)CC4)cc1	38.1%	1.7%
